Reference: PubChem BioAssay (EPA / NIEHS)
Inconclusive results are not listed. Activity calls are given as the source filed them. How the source made its calls: active means hit-call score of the fitted dose curve at least 0.9, where 1 is the maximum; inconclusive means response in the unintended direction; inactive means score below 0.9.

Each compound was assayed against bovine Estrogen Receptor (ER), ESR1 (gene 407238) (UniProt P49884) (assay: NVS_NR_bER: NovaScreen (NVS) Nuclear Receptor Binding Assay for bovine Estrogen Receptor (ER) (AID 2283345);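 further: actives lower the bound radioligand count which means they displace the ER ligand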).
Chain of bovine Estrogen Receptor (ER), ESR1 (gene 407238) (P49884 whole entry, looked up): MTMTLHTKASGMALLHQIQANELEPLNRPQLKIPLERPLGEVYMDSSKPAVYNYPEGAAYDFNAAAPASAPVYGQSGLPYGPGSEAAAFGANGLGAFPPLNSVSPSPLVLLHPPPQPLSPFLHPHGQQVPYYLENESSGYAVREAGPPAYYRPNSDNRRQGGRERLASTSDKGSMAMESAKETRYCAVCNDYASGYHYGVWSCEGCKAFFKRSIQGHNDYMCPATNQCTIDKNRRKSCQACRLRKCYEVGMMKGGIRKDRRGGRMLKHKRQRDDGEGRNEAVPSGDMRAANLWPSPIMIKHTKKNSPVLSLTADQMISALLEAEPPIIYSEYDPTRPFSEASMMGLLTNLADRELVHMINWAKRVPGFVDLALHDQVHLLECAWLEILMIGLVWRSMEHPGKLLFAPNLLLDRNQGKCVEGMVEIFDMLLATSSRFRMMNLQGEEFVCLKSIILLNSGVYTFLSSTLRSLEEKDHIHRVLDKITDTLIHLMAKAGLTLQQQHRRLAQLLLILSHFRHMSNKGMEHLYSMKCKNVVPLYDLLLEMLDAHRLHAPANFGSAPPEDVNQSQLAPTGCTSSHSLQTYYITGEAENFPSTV
Description: NVS_NR_bER is a biochemical, single-readout assay that uses extracted gene-proteins from Bovine uterine membranes in a tissue-based cell-free assay. Measurements were taken 18 hours after chemical dosing in a 96-well plate.NVS_NR_bER is one of one assay component(s) measured or calculated from the NVS_NR_bER assay. It is designed to make measurements of radioligand binding, a form of binding reporter, as detected with scintillation counting signals by Lysate-based radiodetection technology.Data from the assay component NVS_NR_bER was analyzed into 1 assay endpoint. This assay endpoint, NVS_NR_bER, was analyzed in the positive analysis fitting direction relative to DMSO as the negative control and baseline of activity. Using a type of binding reporter, loss-of-signal activity can be used to understand changes in the binding as they relate to the gene ESR1. Furthermore, this assay endpoint can be referred to as a primary readout, because the performed assay has only produced 1 assay endpoint. To generalize the intended target to other relatable targets, this assay endpoint is annotated to the nuclear receptor intended target family, where the subfamily is steroidal.
Binding assays used specific radioligands (tritiated, iodinated) with non-radioactive competitive displacement ligands in agonist or antagonist protocols (as indicated) and various reference compounds and inhibitors to titrate specific binding to receptors and transporters. Most enzyme assays (CYPs, kinases, phosphatases, proteases, HDACs) used recombinant protein and specific substrates (fluorescence mostly, some colorimetric and radioactive) and inhibitors, followed by a biochemical separation of substrate and product. All assays for the biochemical HTS were initially run in duplicate at a single concentration (10 uM for CYP450 assays and 25 uM for all others). […] Each assay was run with positive and negative controls, and concurrent controls on every plate. The follow-up (secondary) screen tested active chemical-pairs in concentration series, as well as a few additional assays not tested in the primary screen, some selected negative inactives, and several cases re-run in the concentration series for confirmatory purposes.
With `CC[C@H](C)[C@H]1O[C@]2(C=C[C@@H]1C)C[C@@H]1C[C@@H](C/C=C(\C)[C@@H](O[C@H]3C[C@H](OC)[C@@H](O[C@H]4C[C@H](OC)[C@@H](O)[C@H](C)O4)[C@H](C)O3)[C@@H](C)/C=C/C=C3\CO[C@@H]4[C@H](O)C(C)=C[C@@H](C(=O)O1)[C@]34O)O2` (tested in a mixture with another compound) the outcome was “inactive”. With `CC(C)(C)C(O)/C(=C\c1ccc(Cl)cc1Cl)n1cncn1` (stereo unspecified) the outcome was “inactive”. For `CCOc1nc(NC)nc(NC(=O)NS(=O)(=O)c2ccccc2C(=O)OC)n1`, the outcome was “inactive”. In the case of `COP(=S)(OC)Oc1ccc(SC)c(C)c1`, the outcome is reported as “inactive”. `N#Cc1c(Cl)c(Cl)c(Cl)c(C#N)c1Cl` was tested, and the outcome was “inactive”. `CC1(C)C(C=C(Cl)Cl)C1C(=O)OC(C#N)c1ccc(F)c(Oc2ccccc2)c1` (stereo unspecified) was tested, and the outcome was “inactive”. In the case of `COC(=O)c1ccccc1S(=O)(=O)NC(=O)N(C)c1nc(C)nc(OC)n1`, the outcome is reported as “inactive”. `CNC(=O)Oc1ccccc1OC(C)C` was tested, and the outcome was “inactive”. In the case of `O=[N+]([O-])c1c(Cl)c(Cl)c(Cl)c(Cl)c1Cl`, the outcome is reported as “inactive”. For `COC(=O)c1ccccc1CS(=O)(=O)NC(=O)Nc1nc(OC)cc(OC)n1`, the outcome was “inactive”. `O=C1c2ccccc2C(=O)N1SC(Cl)(Cl)Cl` was tested, and the outcome was “inactive”.
